Screen size: about 330,000 compounds; about 590 (0.18%) were called active. Only a selection was taken, and actives are over-represented in it overall. Unmarked numbers belong to inactive results.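 Rule for the calls: active = superoxide response under a set limit, about three screen SD below normal (cut at about 65% in these data); inactive = the rest.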

This assay in a line: reduction of superoxide in aged yeast, primary screen, HTS (AID 2690).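 Note: yeast aged for seven days with compound at 30 °C before DHE staining; 100% = average MFI of all compound-treated wells on the plate with controls excluded.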 Conditions: S. cerevisiae aged cells, superoxide DHE fluorescence; at 10 µM; active compounds read low.
Turning to `CN(C)C(=O)c1coc2nc3ccccc3nc12`, the superoxide response (% of plate mean) was 90.3%.
Then `C[n+]1cc(-c2ccccc2)oc1-c1ccccc1`, with 96.2%.
In the case of `CC(=O)c1c(C)c[nH]c1C`, the superoxide response (% of plate mean) was 90.3%.
With `COC1=CCC2([N+](=O)[O-])CN(CC(=O)O)CC1([N+](=O)[O-])C2` (stereo not drawn), the superoxide response (% of plate mean) is 98.8%.
As to `Cc1ccc(-c2nc(CSCC(=O)NC3CCN(Cc4ccccc4)CC3)c(C)o2)cc1`, the superoxide response (% of plate mean) was 58.7% (active).
For the molecule `N#Cc1cccc(NC(=O)CN2CCCCCC2)c1`, the superoxide response (% of plate mean) is 94.7%.
In the case of `O=C1/C(=C/c2ccc(F)cc2)SC(=S)N1NS(=O)(=O)c1ccccc1`, the superoxide response (% of plate mean) was 107%.
As for `O=C(NCC1CCN(Cc2ccccc2Cl)CC1)Nc1cccc(Cl)c1`, the superoxide response (% of plate mean) was 103%.
Next, `O=C(Nc1ccccc1N1CCCC1)c1ccc(F)c(S(=O)(=O)N2CCOCC2)c1`: 85.3%.
For `CC(C)=NN1C(=O)c2ccccc2NC1(C)C`, the superoxide response (% of plate mean) is 102%.
As to `CCOc1ccccc1NC(=O)C12CC3CC(C1)CC(c1ccc(C)cc1)(C3)C2`, the superoxide response (% of plate mean) was 95.5%.
Take `O=C(O)CC/C(=N\NC(=O)c1ccc(F)cc1)c1ccc(Br)cc1`: the superoxide response (% of plate mean) was 97.4%.
As to `O=[N+]([O-])c1ccc2c(c1)Nc1nc3ccccc3nc1N2`, the superoxide response (% of plate mean) is 61.2% (active).
As to `O=C(Nc1ccc(Br)cn1)c1ccc([N+](=O)[O-])cc1Cl`, the superoxide response (% of plate mean) is 64.7% (active).
With `CNC(=O)c1cccc2nc3ccccc3nc12`, the superoxide response (% of plate mean) is 47% (active).
Then `COc1ccc(CN(C)C(=O)Cc2c[nH]c3ccccc23)c(OC)c1OC`, with 99.6%; and `CCCCc1cc(=O)oc2c(C)c(OCC(=O)N3CCC(C(N)=O)CC3)ccc12`, with 81.2%; and `Cc1ccc(-c2nc(CS(=O)CC(=O)N3CCN(c4ncccn4)CC3)c(C)o2)cc1` (stereo not drawn), with 63.9% (active).
For the molecule `O=C(NNC(=O)C1C2CCC(C2)C1C(=O)O)c1ccc(Cl)cc1` (stereo not drawn), the superoxide response (% of plate mean) is 97.2%.
Turning to `Nc1nnn(CC(=O)N/N=C/c2ccc(O)cc2)n1`, the superoxide response (% of plate mean) is 92.6%.
Then `CC(C)(C)C(=O)NC1CC2CCCC(C1)N2C(=O)Nc1ccccc1F` (stereo not drawn), with 103%.
Take `N=C1C(=O)OCC1c1ccccc1NC(=O)CN1CCCCC1` (stereo not drawn): the superoxide response (% of plate mean) was 110%.
`C=CCNC(=O)C12CC3CC(C1)CC(C(=O)NCC=C)(C3)C2`: the superoxide response (% of plate mean) was 96%.
Turning to `COCCC(=O)N1CCC(Oc2ccc(C(=O)NCc3ccon3)cc2)CC1`, the superoxide response (% of plate mean) was 92%.
Next, `O=[N+]([O-])c1ccc2nc(-c3ccccn3)[nH]c2c1`: 98.5%; `COc1cc(C(=S)N2CCOCC2)cc(OC)c1OC(=O)c1cc([N+](=O)[O-])c(C)c([N+](=O)[O-])c1`: 113%.
With `CCOC(=O)CNc1nc(Cl)nc(Nc2ccccc2)n1`, the superoxide response (% of plate mean) was 114%.
Then `CCOC(=O)c1c(C)nn(-c2ncccc2NC(=O)CCC(=O)O)c1C`, with 122%.
As for `COc1ccc(/C(C)=N/Nc2cc(C(F)(F)F)ccc2Cl)c(OC)c1`, the superoxide response (% of plate mean) is 87.7%.
Next, `O=C(O)c1ccccc1-c1ccccc1C(=O)NCCc1ccccc1`: 108%; `Cc1nn(CC(=O)Nc2ccc3c(c2)nc(CN2CCCCC2)n3C)c(=O)c2ccccc12`: 94.1%; `O=C(NCc1ccc(F)cc1)C1CCC(CNc2c(N3CCOCC3)c(=O)c2=O)CC1` (stereo not drawn): 96.9%.
Take `O=c1o[nH]c(-c2ccccc2)c1N=Nc1c(F)cccc1Cl`: the superoxide response (% of plate mean) was 105%.
Consider `COc1ccc(CCNC(=O)Cc2ccc(C)cc2)cc1OC`, for which the superoxide response (% of plate mean) is 102%.
Then `CC(=O)NC1=NN(C(C)=O)C(C)(c2ccc(C)cc2)S1` (stereo not drawn), with 108%.
Turning to `COc1ccc2c(c1)OC(O)(C(F)(F)C(F)F)CC2=O` (stereo not drawn), the superoxide response (% of plate mean) is 82.7%.
As to `CC(C(=O)N=Nc1c(O)n(C)c2ccc(Br)cc12)n1cnc2ccccc2c1=O` (stereo not drawn), the superoxide response (% of plate mean) is 89.3%.
With `Cc1ccc(-c2nc(CS(=O)CC(=O)NC3CCCC3)c(C)o2)cc1` (stereo not drawn), the superoxide response (% of plate mean) is 108%.
Then `COc1ccc(NC(=O)c2cc([N+](=O)[O-])ccc2NC(=O)CNC2CCCCC2C)c(OC)c1` (stereo not drawn), with 111%.
Turning to `COC(=O)CNC(=O)c1ccc(OC2CCN(C(=O)C3CC3)CC2)cc1`, the superoxide response (% of plate mean) is 64% (active).
Regarding `CCCCNC(=O)C1CCCN(S(=O)(=O)c2ccc(S(=O)(=O)NCC(C)C)cc2)C1` (stereo not drawn), the superoxide response (% of plate mean) was 102%.
As to `CCN(CC)N=Nc1cccc(NC(C)=O)c1`, the superoxide response (% of plate mean) is 96.8%.
Take `O=C(Cn1nnc(-c2ccccc2)n1)N/N=C/c1ccc(-c2ccc(Cl)cc2)o1`: the superoxide response (% of plate mean) is 92.1%.
Regarding `COc1ccc2[nH]c(=O)c(CNc3ccc(C)c(C)c3)cc2c1`, the superoxide response (% of plate mean) is 96.3%.
With `COc1cccc(NC(=O)NCCN2CCCCC2)c1`, the superoxide response (% of plate mean) is 34.4% (active).
Take `O=C(CSc1nc2[nH]c(=O)[nH]c(=O)c2s1)Nc1cccc(F)c1`: the superoxide response (% of plate mean) was 94.1%.
`O=S(=O)(N1CCOCC1)N1CCN(c2ccccc2F)CC1`: the superoxide response (% of plate mean) is 90.5%.
`CCOc1ccc(N2CC(C(=O)N/N=C/c3sccc3C)CC2=O)cc1` (stereo not drawn): the superoxide response (% of plate mean) is 100%.
